In all, about 290,000 compounds went through this assay and about 11,000 (3.8%) were called active.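 How the source made its calls: active means mean replicate inhibition above about 79%, with every replicate also reaching it (limit read from the data); inconclusive means only one of the two criteria met; inactive means mean below limit and not every replicate reaching it.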 What follows is part of a selection rich in actives, with near analogues and random picks from the rest.

For this experiment, the target named is FAD-linked sulfhydryl oxidase ALR (Homo sapiens) (UniProt P55789). Kind of experiment: inhibitors of human ALR sulfhydryl oxidase, primary screen, biochemical, H2O2 detection, HRP-luminol luminescence, single point (AID 485317). The note with it: purified ALR, DTT oxidation, stronger effect = higher value, concentration not given here.
FAD-linked sulfhydryl oxidase ALR (Homo sapiens), sequence (P55789 whole entry, looked up): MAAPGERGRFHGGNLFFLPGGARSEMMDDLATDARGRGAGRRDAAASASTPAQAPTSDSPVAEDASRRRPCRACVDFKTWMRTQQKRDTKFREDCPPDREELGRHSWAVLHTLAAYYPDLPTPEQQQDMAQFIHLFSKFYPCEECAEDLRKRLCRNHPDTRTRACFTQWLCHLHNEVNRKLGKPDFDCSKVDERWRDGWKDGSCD
For orientation: inhibition means the relative decrease from the control value, in per cent. For `COc1cc(/C=N/O)cc(Br)c1OS(=O)(=O)c1ccc(C)cc1`, the inhibition is -15% (inactive).
The figure for `O=C(NCc1ccco1)/C(=C/c1cccc([N+](=O)[O-])c1)NC(=O)c1ccco1` is 69.6% (inactive).
The same measure for `CN(c1ccccc1)S(=O)(=O)c1cc(C(=O)Nc2nc3ccccc3[nH]2)ccc1Cl`: 94.8% (active).
Consider `O=C(CCCOc1ccccc1)NCc1ccco1`, for which the inhibition was 86.9% (active).
Turning to `CC(=O)Nc1ccc(NC(=O)CSc2ncnc3c2cnn3Cc2ccccc2)cc1`, the inhibition is -9.78% (inactive).
With `O=C(Nc1ccc(F)c([N+](=O)[O-])c1)C1CCCO1` (stereo not given), the inhibition was -26.1% (inactive).
Regarding `CSCCC(NC(=O)COc1ccccc1)C(=O)N(C)CC(=O)Nc1ccc(C)cc1` (stereo not given), the inhibition is -1.79% (inactive).
The figure for `COc1cc(/C=N/Nc2nc3ccccc3s2)ccc1O` is 46.3% (inactive); for `O=C(O)c1ccc(N/N=C/c2cn(-c3ccccc3)nc2-c2cccs2)cc1` it is 98.9% (active).
The figure for `NS(=O)(=O)c1ccc(CCNC(=O)CN2C(=O)c3ccccc3S2(=O)=O)cc1` is 20.2% (inactive).
The figure for `NS(=O)(=O)c1ccc(NC2=CC(c3ccc(F)cc3)N(c3ccc(S(N)(=O)=O)cc3)C2=O)cc1` (stereo not given) is 97.6% (active); for `COc1ccc(-c2cc(=O)c3c(O)cc(O[C@@H]4O[C@H](CO[C@@H]5O[C@@H](C)[C@H](O)[C@@H](O)[C@H]5O)[C@@H](O)[C@H](O)[C@H]4O)cc3o2)cc1O` it is 2.46% (inactive); for `COc1ccc(NC(=O)COC(=O)c2n[nH]c3ccccc23)c(OC)c1` it is -2.04% (inactive).
Consider `Cc1[nH]c2ccccc2c1/C=N\NC(=O)Cn1nnc(-c2ccccc2)n1`, for which the inhibition was -18.5% (inactive).
Take `O=C(N/N=C/c1cc(Br)c(O)c([N+](=O)[O-])c1)C(O)(c1ccccc1)c1ccccc1`: the inhibition was 14% (inactive).
For the compound `O=C(Cn1nnc(-c2ccccc2)n1)NC(=O)NC1CCCC1`, the inhibition is -9.99% (inactive).
The same measure for `COC(=O)c1cccc(NC(=O)CSc2nc(C)cc(=O)[nH]2)c1`: 98.5% (active); for `O=C(NCc1cccs1)c1ccc(CS(=O)Cc2ccccc2Cl)o1` (stereo not given): 21.5% (inactive).
For `CCOc1cccc(/C=N/NC(=S)NCCN2CCOCC2)c1O`, the inhibition is 49.2% (inactive).
Consider `COc1ccc(Cc2nnc(SCC(=O)N(c3ccccc3)C(C)C)n(N)c2=O)cc1`, for which the inhibition is -4.76% (inactive).
The same measure for `Cc1c(C(=O)NC(=S)NCc2cccnc2)oc2ccccc12`: 93.3% (active).
Turning to `CC(NC(=O)COC(=O)Cn1cc(C(F)(F)F)ccc1=O)c1ccccc1` (stereo not given), the inhibition was -3.5% (inactive).
The same measure for `Cc1nc2nc(C)c(CCC(=O)N3CCN(c4ccccc4)CC3)c(C)n2n1`: 92.8% (active).
`CC(C)(C)OC(=O)C[C@H]1C/C=C\C[C@@H](CC(=O)N[C@H](CO)Cc2ccccc2)C(=O)NC[C@@H](c2ccccc2)OC1=O`: the inhibition was -2.76% (inactive).
In the case of `CC(NCC(=O)Nc1ccccc1C(=O)NC1CC1)c1ccccc1Cl` (stereo not given), the inhibition is -6.65% (inactive).
As to `Cn1c(=O)n(Cc2ccco2)c(=N)c2c3c(sc21)CCCC3`, the inhibition was 3.35% (inactive).
The figure for `OCCCNc1nc(-c2ccccc2)c2cc(Cl)ccc2n1` is -2.06% (inactive); for `CC(C)NC(=O)c1ccc(Cl)cc1Cl` it is -6.81% (inactive); for `COCCCn1c(SCC(=O)Nc2oc(C)c3c(C)n[nH]c(=O)c23)nc2sc3c(c2c1=O)CCC3` it is -9.92% (inactive).
`CCCN(CC1CC1)C(=S)NC(=O)c1ccccc1Br`: the inhibition was -2.06% (inactive).
The same measure for `COc1cccc(-c2nc(CS(=O)(=O)CC(=O)NCCc3ccc(OC)c(OC)c3)c(C)o2)c1`: 46.6% (inactive); for `O=C(CCC(=O)c1ccccc1)NCc1cccc(C(F)(F)F)c1`: -5.12% (inactive).
Turning to `N#CCc1c(C#N)c(N)nc(N2CCCC2)c1C#N`, the inhibition was 6.64% (inactive).
The figure for `COc1cccc2sc(NNC(=O)c3nc4ccccc4s3)nc12` is 93.7% (active).
The figure for `COc1cccc(COC(=O)C2CCN(S(=O)(=O)c3cccs3)CC2)c1OC` is -64% (inactive); for `CC1(C)O[C@@H]2CC3C4C[C@H](F)C5=CC(=O)C=CC5(C)C4C(O)CC3(C)[C@]2(C(=O)CO)O1` (stereo not given in full) it is -6.73% (inactive).
Take `O=C(O)c1cccc(NC(=O)c2cc(-c3cccc(Cl)c3)nc3ccccc23)c1`: the inhibition is 98.6% (active).
The figure for `O=C1N[C@@H](Cc2ccccc2)C(=O)N2[C@H]1C[C@]1(Br)c3ccccc3N(S(=O)(=O)c3ccccc3)[C@H]21` is -12.1% (inactive).
The figure for `CC(=O)c1cccc(OCC(=O)OCC(=O)Nc2cc(S(=O)(=O)N3CCCCC3)ccc2C)c1` is -1.77% (inactive); for `CCn1c2ccccc2c2cc(NC(=O)C/C(C)=N/NC(=O)c3ccccc3N)ccc21` it is -1.26% (inactive).
Take `CCCCNC(=O)C(=O)c1ccccc1NC(C)=O`: the inhibition is -1.84% (inactive).
As for `CC(=O)Nc1ccc(C(=O)CSc2nc3ccc(C)cc3[nH]2)cc1`, the inhibition was 97.9% (active).
The same measure for `O=C(Nc1ccccn1)C1CCN(S(=O)(=O)c2ccc3c(c2)OCCO3)CC1`: 1.39% (inactive).
The figure for `COc1cc(OC)nc(NC(=O)CCl)n1` is 6.07% (inactive).
The same measure for `CCOc1ccc(-n2c(SCC(=O)OC)nc3sc4c(c3c2=O)CCN(C)C4)cc1`: 99.2% (active).
Turning to `O=C1N[C@H](Cc2ccccc2)C(=O)N[C@H]1Cc1cn(S(=O)(=O)c2ccccc2)c2ccccc12`, the inhibition is -2.64% (inactive).
Take `COc1ccc(CCNC(=O)CN2C(=O)COc3ccc(S(=O)(=O)N4CCCC4)cc32)cc1OC`: the inhibition was -1.92% (inactive).
For the compound `COc1ccc(CCNC(=O)C(=O)NCC2CCCN2S(=O)(=O)c2cccs2)cc1OC` (stereo not given), the inhibition is -2.42% (inactive).
The figure for `COC(=O)C1=C(C)NC(=O)CC1c1ccccc1OC` (stereo not given) is -0.32% (inactive); for `Cc1ccc(-c2nnc(Nc3ccc(C(=O)N(C)C)cc3)c3ccccc23)cc1S(N)(=O)=O` it is -2.47% (inactive); for `O=c1cc(CO)oc(C(Nc2cccc([N+](=O)[O-])c2)c2ccccn2)c1O` (stereo not given) it is 94.5% (active).
The same measure for `COc1ccc(-c2nnc(SCC(=O)Nc3cccnc3Cl)n2C)cc1`: -3.14% (inactive).
The same measure for `O=C(NCc1cccc(Cl)c1)C1CCC(=O)N(C2CC2)C1` (stereo not given): -4.45% (inactive).
`O=C(c1ccc(N2CCOCC2)c([N+](=O)[O-])c1)N1CCN(c2ccccc2F)CC1`: the inhibition was 0.595% (inactive).
The same measure for `CS(=O)(=O)c1ccc(C(=O)NNC(=O)c2cccs2)cc1`: -4.92% (inactive).

Source of the values: PubChem BioAssay AID485317 (Broad Institute, 2010).
